In all, about 5,500 compounds went through this assay and about 2,000 (36%) were called active. Another 18% or so got no clear call; they are omitted. The list shows a part of the results. Unmarked numbers belong to inactive results. Rule as the data show it: active = normalized growth mostly below about 0.91 (no sharp cut-off); inconclusive = no clear call, values can overlap the other calls; inactive = mostly above about 0.92.
Assay: chemical genetic growth profiling, strain panel (AID 1159580);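 also: tested at 20 µM; growth read once vehicle control cultures reached saturation at 30 °C; 1 = growth at the plate median or of vehicle wells; lower values mean less growth of the strain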
Settings: growth OD
[1] = S. cerevisiae deletion strains, locus YAL013W, strain DEP1, stronger effect = lower value
[2] = S. cerevisiae deletion strains, locus YBR229C, strain ROT2, stronger effect = lower value
[3] = S. cerevisiae deletion strains, locus YCL061C, strain MRC1, stronger effect = lower value
[4] = S. cerevisiae deletion strains, locus YDL101C, strain DUN1, stronger effect = lower value
[5] = S. cerevisiae deletion strains, locus YDL134C, strain PPH21, stronger effect = lower value
[6] = S. cerevisiae deletion strains, locus YDR150W, strain NUM1, stronger effect = lower value
[7] = S. cerevisiae deletion strains, locus YEL061C, strain CIN8, stronger effect = lower value
[8] = S. cerevisiae deletion strains, locus YGR078C, strain PAC10, stronger effect = lower value
[9] = S. cerevisiae deletion strains, locus YHR030C, strain SLT2, stronger effect = lower value
[10] = S. cerevisiae deletion strains, locus YHR087W, strain rtc3, stronger effect = lower value
[11] = S. cerevisiae deletion strains, locus YJL187C, strain SWE1, stronger effect = lower value
[12] = S. cerevisiae deletion strains, locus YJR043C, strain POL32, stronger effect = lower value
[13] = S. cerevisiae deletion strains, locus YJR075W, strain HOC1, stronger effect = lower value
[14] = S. cerevisiae deletion strains, locus YKL190W, strain CNB1, stronger effect = lower value
[15] = S. cerevisiae deletion strains, locus YLR039C, strain RIC1, stronger effect = lower value
[16] = S. cerevisiae deletion strains, locus YLR058C, strain SHM2 (second series), stronger effect = lower value
[17] = S. cerevisiae deletion strains, locus YLR085C, strain ARP6, stronger effect = lower value
[18] = S. cerevisiae deletion strains, locus YLR262C, strain YPT6, stronger effect = lower value
[19] = S. cerevisiae deletion strains, locus YML094W, strain GIM5, stronger effect = lower value
[20] = S. cerevisiae deletion strains, locus YMR219W, strain ESC1, stronger effect = lower value
[21] = S. cerevisiae deletion strains, locus YMR263W, strain SAP30, stronger effect = lower value
[22] = S. cerevisiae deletion strains, locus YMR307W, strain GAS1, stronger effect = lower value
[23] = S. cerevisiae deletion strains, locus YNL153C, strain GIM3, stronger effect = lower value
[24] = S. cerevisiae deletion strains, locus YNL298W, strain CLA4 (second series), stronger effect = lower value
[25] = S. cerevisiae deletion strains, locus YNL322C, strain KRE1, stronger effect = lower value
[26] = S. cerevisiae deletion strains, locus YNR030W, strain Alg12, stronger effect = lower value
[27] = S. cerevisiae deletion strains, locus YOL006C, strain TOP1, stronger effect = lower value
[28] = S. cerevisiae deletion strains, locus YPL055C, strain LGE1, stronger effect = lower value
[29] = S. cerevisiae deletion strains, locus YPL241C, strain CIN2, stronger effect = lower value
[30] = S. cerevisiae deletion strains, locus YPR135W, strain CTF4, stronger effect = lower value
[31] = S. cerevisiae strains, strain wild type, stronger effect = lower value

## N#Cc1ccc(-c2csc(-c3ccc(Oc4ccc(C(F)(F)F)cn4)cc3)n2)cc1
[1]
  normalized growth: 0.98
[2]
  normalized growth: 1
[3]
  normalized growth: 1.01
[4]
  normalized growth: 1.03
[5]
  normalized growth: 0.986
[6]
  normalized growth: 1.01
[7]
  normalized growth: 1.01
[8]
  normalized growth: 0.996
[9]
  normalized growth: 1.03
[10]
  normalized growth: 0.984
[11]
  normalized growth: 1
[12]
  normalized growth: 1.01
[13]
  normalized growth: 1.03
[14]
  normalized growth: 1.01
[15]
  normalized growth: 0.974
[16]
  normalized growth: 1
[17]
  normalized growth: 1.14
[18]
  normalized growth: 0.974
[19]
  normalized growth: 0.99
[20]
  normalized growth: 1
[21]
  normalized growth: 1.03
[22]
  normalized growth: 1.32
[23]
  normalized growth: 1.02
[24]
  normalized growth: 1
[25]
  normalized growth: 0.994
[26]
  normalized growth: 1
[27]
  normalized growth: 1.05
[28]
  normalized growth: 0.998
[29]
  normalized growth: 1.33 [resistant] (active)
[30]
  normalized growth: 0.88
[31]
  normalized growth: 0.99

## Cc1ccc(-c2csc(-c3ccc(Oc4ccc(C(F)(F)F)cn4)cc3)n2)c(C)c1
[1]
  normalized growth: 0.995
[2]
  normalized growth: 1
[3]
  normalized growth: 1.02
[4]
  normalized growth: 1.03
[5]
  normalized growth: 0.992
[6]
  normalized growth: 1.01
[7]
  normalized growth: 1
[8]
  normalized growth: 1.01
S. cerevisiae deletion strains, locus YGR229C, strain SMI1, stronger effect = lower value
  normalized growth: 0.996
[9]
  normalized growth: 1.06
[10]
  normalized growth: 0.995
[12]
  normalized growth: 1.01
[13]
  normalized growth: 1.03
[14]
  normalized growth: 0.993
[15]
  normalized growth: 1.03
[16]
  normalized growth: 1
[17]
  normalized growth: 1.17
[18]
  normalized growth: 0.996
[19]
  normalized growth: 1
[20]
  normalized growth: 0.998
[21]
  normalized growth: 1.03
[22]
  normalized growth: 1.24
[23]
  normalized growth: 1.02
[24]
  normalized growth: 1
[25]
  normalized growth: 1
[26]
  normalized growth: 1
[28]
  normalized growth: 1.01
[29]
  normalized growth: 1.03
[30]
  normalized growth: 0.966
[31]
  normalized growth: 0.988

## C/C(=N/NC(=S)Nc1ccc(C(C)C)cc1)c1ccco1
[1]
  normalized growth: 0.906 (active)
[2]
  normalized growth: 0.859 (active)
[3]
  normalized growth: 0.909 (active)
[4]
  normalized growth: 0.905
[5]
  normalized growth: 0.629 (active)
[6]
  normalized growth: 0.805
[7]
  normalized growth: 0.433 (active)
[8]
  normalized growth: 0.864 (active)
[9]
  normalized growth: 0.242 (active)
[10]
  normalized growth: 0.817 (active)
[11]
  normalized growth: 0.866 (active)
[12]
  normalized growth: 0.937
[13]
  normalized growth: 0.879 (active)
[14]
  normalized growth: 0.583 (active)
[15]
  normalized growth: 0.487 (active)
[16]
  normalized growth: 0.967
[17]
  normalized growth: 0.158 (active)
[18]
  normalized growth: 0.617 (active)
[19]
  normalized growth: 0.687 (active)
[20]
  normalized growth: 0.93 (active)
[21]
  normalized growth: 0.892 (active)
[22]
  normalized growth: 0.376 (active)
[23]
  normalized growth: 0.875 (active)
[24]
  normalized growth: 0.437 (active)
[25]
  normalized growth: 0.991
[26]
  normalized growth: 0.609 (active)
[27]
  normalized growth: 0.17 (active)
[28]
  normalized growth: 0.847
[29]
  normalized growth: 0.516 (active)
[30]
  normalized growth: 0.398 (active)
[31]
  normalized growth: 0.741 (active)

## O/N=C(/c1ccc(Cl)cc1)c1cc2ccccc2o1
S. cerevisiae deletion strains, locus YAR019C, strain CDC15, stronger effect = lower value
  normalized growth: 0.936
S. cerevisiae deletion strains, locus YBL105C, strain PKC1, stronger effect = lower value
  normalized growth: 0.946
S. cerevisiae deletion strains, locus YBR135W, strain CKS1, stronger effect = lower value
  normalized growth: 0.939
S. cerevisiae deletion strains, locus YBR136W, strain MEC1, stronger effect = lower value
  normalized growth: 0.945
S. cerevisiae deletion strains, locus YBR160W, strain CDC28, stronger effect = lower value
  normalized growth: 0.957
S. cerevisiae deletion strains, locus YDL017W, strain CDC7, stronger effect = lower value
  normalized growth: 0.946
S. cerevisiae deletion strains, locus YDL028C, strain MPS1, stronger effect = lower value
  normalized growth: 0.948
[4]
  normalized growth: 0.964
S. cerevisiae deletion strains, locus YDL108W, strain KIN28, stronger effect = lower value
  normalized growth: 0.943
S. cerevisiae deletion strains, locus YDL132W, strain cdc53, stronger effect = lower value
  normalized growth: 0.962
S. cerevisiae deletion strains, locus YDL214C, strain PRR2, stronger effect = lower value
  normalized growth: 0.887
S. cerevisiae deletion strains, locus YDR052C, strain DBF4, stronger effect = lower value
  normalized growth: 0.93
S. cerevisiae deletion strains, locus YDR054C, strain cdc34, stronger effect = lower value
  normalized growth: 0.947
S. cerevisiae deletion strains, locus YDR226W, strain ADK1, stronger effect = lower value
  normalized growth: 0.916
S. cerevisiae deletion strains, locus YDR477W, strain SNF1, stronger effect = lower value
  normalized growth: 0.847
S. cerevisiae deletion strains, locus YER123W, strain YCK3, stronger effect = lower value
  normalized growth: 0.883
S. cerevisiae deletion strains, locus YER133W, strain GLC7, stronger effect = lower value
  normalized growth: 0.813
S. cerevisiae deletion strains, locus YFL009W, strain cdc4, stronger effect = lower value
  normalized growth: 0.963
S. cerevisiae deletion strains, locus YFL029C, strain CAK1, stronger effect = lower value
  normalized growth: 0.94
S. cerevisiae deletion strains, locus YFR003C, strain YPI1, stronger effect = lower value
  normalized growth: 0.943
S. cerevisiae deletion strains, locus YFR019W, strain FAB1, stronger effect = lower value
  normalized growth: 0.904
S. cerevisiae deletion strains, locus YFR028C, strain CDC14, stronger effect = lower value
  normalized growth: 0.956
S. cerevisiae deletion strains, locus YGR040W, strain KSS1, stronger effect = lower value
  normalized growth: 0.852
S. cerevisiae deletion strains, locus YGR052W, strain FMP48, stronger effect = lower value
  normalized growth: 0.789
S. cerevisiae deletion strains, locus YGR092W, strain DBF2, stronger effect = lower value
  normalized growth: 0.748
[9]
  normalized growth: 0.526 (active)
S. cerevisiae deletion strains, locus YHR079C, strain IRE1, stronger effect = lower value
  normalized growth: 0.851
S. cerevisiae deletion strains, locus YHR082C, strain KSP1, stronger effect = lower value
  normalized growth: 0.877
S. cerevisiae deletion strains, locus YHR205W, strain SCH9, stronger effect = lower value
  normalized growth: 0.675
S. cerevisiae deletion strains, locus YIL147C, strain SLN1, stronger effect = lower value
  normalized growth: 0.943
S. cerevisiae deletion strains, locus YJL095W, strain BCK1, stronger effect = lower value
  normalized growth: 0.403 (active)
S. cerevisiae deletion strains, locus YJL128C, strain PBS2, stronger effect = lower value
  normalized growth: 0.893
S. cerevisiae deletion strains, locus YJL157C, strain FAR1, stronger effect = lower value
  normalized growth: 0.872
S. cerevisiae deletion strains, locus YJR016C, strain ILV3, stronger effect = lower value
  normalized growth: 0.941
S. cerevisiae deletion strains, locus YJR066W, strain TOR1 (second series), stronger effect = lower value
  normalized growth: 0.848
S. cerevisiae deletion strains, locus YJR066W, strain TOR1, stronger effect = lower value
  normalized growth: 0.797
S. cerevisiae deletion strains, locus YKL048C, strain ELM1, stronger effect = lower value
  normalized growth: 0.923
S. cerevisiae deletion strains, locus YKL067W, strain YNK1, stronger effect = lower value
  normalized growth: 0.893
S. cerevisiae deletion strains, locus YKL101W, strain HSL1, stronger effect = lower value
  normalized growth: 0.916
S. cerevisiae deletion strains, locus YKL193C, strain SDS22, stronger effect = lower value
  normalized growth: 0.93
S. cerevisiae deletion strains, locus YKL203C, strain TOR2, stronger effect = lower value
  normalized growth: 0.622 (active)
S. cerevisiae deletion strains, locus YLR113W, strain HOG1, stronger effect = lower value
  normalized growth: 0.915
S. cerevisiae deletion strains, locus YLR133W, strain CKI1, stronger effect = lower value
  normalized growth: 0.863
S. cerevisiae deletion strains, locus YLR403W, strain SFP1, stronger effect = lower value
  normalized growth: 0.614 (active)
S. cerevisiae deletion strains, locus YML070W, strain DAK1, stronger effect = lower value
  normalized growth: 0.868
S. cerevisiae deletion strains, locus YMR001C, strain CDC5, stronger effect = lower value
  normalized growth: 0.936
S. cerevisiae deletion strains, locus YMR205C, strain PFK2 (second series), stronger effect = lower value
  normalized growth: 0.862
S. cerevisiae deletion strains, locus YMR277W, strain FCP1, stronger effect = lower value
  normalized growth: 0.933
S. cerevisiae deletion strains, locus YNL006W, strain LST8, stronger effect = lower value
  normalized growth: 0.945
S. cerevisiae deletion strains, locus YNL020C, strain ARK1, stronger effect = lower value
  normalized growth: 0.82
S. cerevisiae deletion strains, locus YNL161W, strain CBK1, stronger effect = lower value
  normalized growth: 0.942
S. cerevisiae deletion strains, locus YNL183C, strain NPR1, stronger effect = lower value
  normalized growth: 0.784
S. cerevisiae deletion strains, locus YNL207W, strain RIO2, stronger effect = lower value
  normalized growth: 0.935
S. cerevisiae deletion strains, locus YNL222W, strain SSU72, stronger effect = lower value
  normalized growth: 0.947
S. cerevisiae deletion strains, locus YNL307C, strain MCK1 (second series), stronger effect = lower value
  normalized growth: 0.902
S. cerevisiae deletion strains, locus YOL078W, strain AVO1, stronger effect = lower value
  normalized growth: 0.937
S. cerevisiae deletion strains, locus YOL136C, strain PFK27, stronger effect = lower value
  normalized growth: 0.865
S. cerevisiae deletion strains, locus YOR061W, strain CKA2, stronger effect = lower value
  normalized growth: 0.87
S. cerevisiae deletion strains, locus YOR119C, strain RIO1, stronger effect = lower value
  normalized growth: 0.848
S. cerevisiae deletion strains, locus YOR231W, strain MKK1, stronger effect = lower value
  normalized growth: 0.964
S. cerevisiae deletion strains, locus YOR329C, strain SCD5, stronger effect = lower value
  normalized growth: 0.946
S. cerevisiae deletion strains, locus YPL031C, strain PHO85, stronger effect = lower value
  normalized growth: 0.84
S. cerevisiae deletion strains, locus YPL153C, strain RAD53, stronger effect = lower value
  normalized growth: 0.841
S. cerevisiae deletion strains, locus YPL204W, strain HRR25, stronger effect = lower value
  normalized growth: 0.807
S. cerevisiae deletion strains, locus YPL209C, strain IPL1, stronger effect = lower value
  normalized growth: 0.941
S. cerevisiae deletion strains, locus YPL256C, strain CLN2, stronger effect = lower value
  normalized growth: 0.917
S. cerevisiae deletion strains, locus YPR025C, strain CCL1, stronger effect = lower value
  normalized growth: 0.948
S. cerevisiae deletion strains, locus YPR106W, strain ISR1, stronger effect = lower value
  normalized growth: 0.946
S. cerevisiae deletion strains, locus YPR111W, strain DBF20, stronger effect = lower value
  normalized growth: 0.951
S. cerevisiae deletion strains, strain NNK1, stronger effect = lower value
  normalized growth: 0.946
S. cerevisiae deletion strains, strain TSCII, stronger effect = lower value
  normalized growth: 0.939

Reference: PubChem BioAssay AID1159580 (chemical genetic matrix, 2015)
